According to the supplement of paper PMC6555819:

Columns and labels:
Experiment in all cases: PBM binding z-score (relative to random genomic background probes); higher = stronger binding; sequences stand for … in GC…GCGATTGACAGCGTAGAATGAAGG
[1] = test system: LXRa:RXRa (NR concentration 270 nM, RXRa partner concentration 90 nM)
Summary of the method: (§1)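 The probes on custom Agilent 4×180K protein-binding microarrays were double-stranded, with 34-nt variable regions bearing direct-repeat seeds, single-nucleotide variants, half-site ablations and random human genomic background sequences. Incubation lasted 1 h with ligand-free nuclear receptor dimers in PBS pH 7.4, 2% milk, 0.02% Triton X-100, 1 mM DTT, 0.2 mg/mL BSA and 0.4 mg/ml salmon testes DNA. Antibodies against each partner (one per run) detected bound dimers, and fluorescence scans were regression-normalized. Binding z-scores take the random background probes as reference.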

[2] = test system: LXRa homodimer (NR concentration 270 nM)
Summary of the method: as §1

[3] = test system: LXRb homodimer (NR concentration 270 nM)
Summary of the method: as §1

[4] = test system: PPARg:RXRa (NR concentration 180 nM, RXRa partner concentration 90 nM)
Summary of the method: as §1

[5] = test system: PPARg:RXRa 270nM:90nM, anti-RXR (NR concentration 270 nM, RXRa partner concentration 90 nM)
Summary of the method: as §1

[6] = test system: PPARg:RXRa 30nM:10nM, anti-RXR (NR concentration 30 nM, RXRa partner concentration 10 nM)
Summary of the method: as §1

[7] = test system: PPARg:RXRa 90nM:30nM, anti-RXR (NR concentration 90 nM, RXRa partner concentration 30 nM)
Summary of the method: as §1

[8] = test system: PPARg:RXRa DBDmut IVT, anti-RXR (DBD mutation: RXRa K156A/R161A, NR concentration 270 nM, RXRa partner concentration 90 nM)
Summary of the method: as §1

[9] = test system: PPARg:RXRa IVT, anti-PPARg (NR concentration 270 nM, RXRa partner concentration 90 nM)
Summary of the method: as §1

[10] = test system: PPARg DBDmut:RXRa IVT, anti-PPARg (DBD mutation: PPARg1 K132A/R137A, NR concentration 270 nM, RXRa partner concentration 90 nM)
Summary of the method: as §1

[11] = test system: PPARg DBDmut IVT, anti-PPARg (DBD mutation: PPARg1 K132A/R137A, NR concentration 270 nM)
Summary of the method: as §1

[12] = test system: PPARg homodimer (NR concentration 180 nM)
Summary of the method: as §1

[13] = test system: PXR homodimer (NR concentration 270 nM)
Summary of the method: as §1

[14] = test system: RARa homodimer (NR concentration 270 nM)
Summary of the method: as §1

[15] = test system: RARb:RXRa (NR concentration 270 nM, RXRa partner concentration 90 nM)
Summary of the method: as §1

[16] = test system: RARb homodimer (NR concentration 270 nM)
Summary of the method: as §1

[17] = test system: PXR:RXRa (NR concentration 270 nM, RXRa partner concentration 90 nM)
Summary of the method: as §1

[18] = test system: RARa:RXR (NR concentration 270 nM, RXRa partner concentration 90 nM)
Summary of the method: as §1

| Sequence | PBM binding z-score [1] | PBM binding z-score [2] | PBM binding z-score [3] | PBM binding z-score [4] | PBM binding z-score [5] | PBM binding z-score [6] | PBM binding z-score [7] | PBM binding z-score [8] | PBM binding z-score [9] | PBM binding z-score [10] | PBM binding z-score [11] | PBM binding z-score [12] | PBM binding z-score [13] | PBM binding z-score [14] | PBM binding z-score [15] | PBM binding z-score [16] | PBM binding z-score [17] | PBM binding z-score [18] |
| --- | --- | --- | --- | --- | --- | --- | --- | --- | --- | --- | --- | --- | --- | --- | --- | --- | --- | --- |
| CGTCCAAGGTCATAGAGGTCAGTGAATGCCGAGT | 6.21 | 5.25 | 1.36 | 5.9 | 6.21 | 2.57 | 4.71 | 4.3 | 4.48 | 0.246 | 1.44 | 7.41 | 13.8 | 3.94 | 5.39 | 5.34 | – | – |
| GCTTAAGGGTCAAAGGTTATAGCATGAATAGAAT | 6.57 | 1.93 | 1.36 | 11.7 | 9.09 | 8.73 | 9.85 | 3.81 | 5.94 | 2.24 | 1.36 | 4.8 | 0.657 | 1.94 | – | 4.32 | – | – |
| ATCGAAAGGTCGACGAGGTGAGTAAACACCGTTT | 3.58 | 0.0172 | 0.228 | 2.6 | 3.59 | 1.02 | 2.3 | 0.114 | 1.85 | 0.135 | 1.17 | 1.63 | 0.324 | 0.378 | 3.85 | 2.98 | 3.05 | – |
| TATACAGGGTCAAAGGCCAAAGTACGAATGTCGA | 6.59 | 3.06 | 2.44 | 9.55 | 7.98 | 7.57 | 8.54 | 2.77 | 5.37 | 2.17 | 1.63 | 4.71 | 0.969 | 1.74 | 4.76 | 3.7 | 5.05 | – |
| GATACGGGGTCAAGGCCAGAGTACGCGTATTGAT | 6.02 | 0.0824 | 0.667 | 8.92 | 8.33 | 5.85 | 7.78 | 4.87 | 6.14 | 2.81 | 2.07 | 4.21 | 1.08 | 2.18 | 5.26 | 4.32 | – | – |
| TCTAGTAGGTCAAAGGTCACACACTCGAAATGCG | – | 5.52 | 2.6 | – | 11.6 | 13 | 14.2 | 8.19 | 9.26 | 6.06 | 3.11 | 7.45 | 2.56 | 5.05 | – | 5.5 | – | – |
| CGTCAAAGGTCATAGGAGGTCAGTGAAGACAGAT | – | 6.84 | 3.02 | 8.97 | 8.33 | 5.97 | 7.99 | 4.36 | 6.23 | 1.59 | 3.77 | 5.41 | 4.17 | 3.82 | – | 5.95 | – | – |
| ACTTAGGGGTCAACGAGGTTATAGCACGCGTATA | – | 2.91 | 2.35 | 9.33 | 8.62 | 6.08 | 8.5 | 5.4 | 5.93 | 2.39 | 2.86 | 3.01 | 9.1 | 2.38 | – | 5.02 | – | – |
| GCTTAGGGGTCAAAGGTTATAGCATGAATAGAAT | – | 1.95 | 2.82 | 11.8 | 9.66 | 9.13 | 10.2 | 5.79 | 6.52 | 3.02 | 2.44 | 2.86 | 1.2 | 1.8 | – | 4.64 | – | – |
| TATACGGGGTCAAAGGCCAGAGTACGAATGTCGA | – | 4.73 | 5.42 | – | 9.09 | 7.56 | 9.05 | 4.38 | 6.45 | 4.68 | 3.02 | 3.58 | 1.98 | 1.66 | 5.29 | 4.34 | – | – |
| CAAACAAGGTCACGAAAGGTCAAAGTCGAATGAC | – | 8.69 | 3.83 | 9.38 | 8.37 | 5.8 | 7.95 | 5.71 | 7.11 | 3.1 | 3.53 | 8.44 | 7.51 | 5.3 | – | 6.14 | – | – |
| ATCGAAAGGTCATGAGGTGAGTATACAGAAAGGC | – | 4.02 | 2.52 | 9.07 | 7.95 | 5.41 | 7.18 | 4.25 | 5.59 | 2.8 | 3 | 4.69 | 0.933 | 3.7 | – | 5.04 | 5.71 | – |
| TGTCAAAGTTCAAAGGTCACGTAAGTATCCACAC | – | 7.63 | 3.24 | – | 9.52 | 7.66 | 10.2 | 1.46 | 6.64 | 4.45 | 3.14 | 6.73 | 5.82 | 5.52 | – | 5.93 | – | – |
| TATACAGGGTCAAAGGTCAGAGTACGAATGTCGA | – | 4.72 | 3.86 | – | 9.79 | 9.88 | 10.9 | 3.73 | 6.32 | 2.47 | 1.85 | 2.64 | 1.68 | 2.73 | – | 5.41 | – | – |
| CGTCAAAGGTCAAAGGTCAGTGAAGAGATGACGG | – | 5.49 | 4.46 | 11.4 | 9.58 | 9.03 | 10.4 | 5.34 | 6.51 | 2.46 | 1.92 | 4.68 | 1.83 | 3.92 | – | 6.09 | 7.37 | 9.15 |
| ACTCGGAGGTCAAAGGTCAGAGCTACGCCAGTGA | – | 5.1 | 2.98 | – | 9.47 | 9.38 | 10.2 | 4.46 | 6.2 | 2.13 | 2.31 | 6.27 | 1.87 | 3.86 | – | 5.48 | – | – |
| CCTCGGAGGTCAACAGGAGGTCAGAGCTGCCAGA | – | 4.43 | 1.49 | 6.66 | 6.55 | 2.94 | 5.21 | 3.21 | 4.76 | -0.0592 | -0.488 | 5.25 | 1.63 | 1.53 | – | 5.7 | – | – |
| TCTCGGAGGTCACGAAAGGTCAGAGCTCGACATC | – | 6.78 | 2.06 | 8.27 | 7.76 | 5.31 | 7.09 | 4.43 | 6.3 | 1.39 | 2.35 | 6.9 | 3.6 | 5.11 | – | 6.12 | – | – |
| CGTCTAAGGTCATAGGAGGTCAGTGAAGACAGAT | – | 5.68 | 1.55 | 6.42 | 6.7 | 3.31 | 5.55 | 3.95 | 4.85 | 1.68 | 1.09 | 6.3 | 6.55 | 3.85 | 5.66 | 5.47 | – | – |
